Rows were chosen to be rich in hits. Some 1.8% of all compounds tested hit in one or more screens of this group.
MEP2 TOR yeast – modulators of TOR pathway MEP2-GFP in S. cerevisiae | S. cerevisiae MEP2-GFP strain, flow cytometry GFP, 3 h; 100% = DMSO control level | AID 2016 | GFP response vs DMSO, % at 10 µM | 330,000 compounds, 0.51% hits;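 active means GFP response versus DMSO above a set limit, roughly screen mean plus 3 SD, cut at about 180% in these data; inconclusive means fewer than 70 cells counted for a yeast strain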;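 further: median GFP fluorescence of the barcode-gated MEP2-GFP cells per well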
RPL19A TOR yeast – modulators of TOR pathway RPL19A-GFP in S. cerevisiae; 330,000 compounds, 0.3% hits; S. cerevisiae RPL19A-GFP strain, flow cytometry, 3 h; hits give low values; percent response vs DMSO, % at 10 µM; AID 2025;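 active means percent response vs DMSO below 50%; inconclusive means fewer than 70 events counted for the yeast strain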;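 further: median channel GFP fluorescence of the barcoded RPL19A-GFP strain; ratio of sample median GFP to plate DMSO average so 100% = DMSO; lower means less RPL19A-GFP as with rapamycin TOR inhibition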
CIT2 TOR yeast – yeast TOR pathway CIT2-GFP modulation | AID 2029 | GFP response vs DMSO, % at 10 µM | 320,000 compounds, 0.065% hits | S. cerevisiae CIT2-GFP strain, flow cytometry, 3 h; 100 means same as DMSO wells;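 active means GFP response relative to DMSO above a set limit, near the screen mean plus 3 SD, cut at about 150% in these data; inconclusive means Fewer than 70 cells measured for a yeast strain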;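 further: ratio of well median GFP fluorescence to mean of DMSO wells on the plate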
Myeloid diff 2 – myeloid differentiation induction | ER-HoxA9 myeloid progenitors, lysozyme-GFP differentiation, flow cytometry | calls only at 10 µM | 360,000 compounds, 1% hits;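 active means normalized GFP-positive differentiation at or above the plate's own cutoff, the solvent-only control mean plus 3 SD; inconclusive means no clear call, values can overlap the other calls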;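 further: cells exposed to compound for four days before flow analysis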
AGP1 TOR yeast – alters AGP1-GFP fluorescence in TOR pathway yeast screen; S. cerevisiae AGP1-GFP multiplex flow cytometry, 3 h; GFP as percent of DMSO wells; GFP response vs DMSO, % at 10 µM; 320,000 compounds, 0.02% hits; AID 2066;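 active means GFP response relative to DMSO above a set limit, near screen average plus 3 SD, cut at about 150% in these data; inconclusive means fewer than 70 cells counted for the yeast strain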;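 further: median GFP channel fluorescence of the gated AGP1 strain per well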
LAP4-GFP MLPCN – yeast TOR pathway LAP4-GFP modulation; GFP response vs DMSO, % at 10 µM; S. cerevisiae LAP4-GFP multiplex, flow cytometry GFP, 3 h; median GFP as percent of DMSO wells; 320,000 compounds, 0.34% hits;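 active means GFP response vs DMSO above a set limit, about the screen mean plus 3 SD, cut at about 150% in these data; inconclusive means under 70 cell events counted for the yeast strain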
LAP4 cherry2 – reconfirmed LAP4-GFP TOR pathway modulator in yeast | S. cerevisiae LAP4-GFP strain, flow cytometry GFP, 3 h | AID 2621 | shares compounds with LAP4-GFP MLPCN | 590 compounds, 20% hits | GFP response vs DMSO, % at 10 µM;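 active means GFP signal as percent of the solvent control above about 150%, meaning raised reporter expression, limit read from the data; inconclusive means fewer than 70 cells counted in the well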;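 further: ratio of well median GFP fluorescence to plate DMSO mean so 100% = DMSO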
MEP2-GFP pick2 – reconfirmed MEP2-GFP TOR pathway modulator in yeast; shares compounds with LAP4-GFP MLPCN; S. cerevisiae MEP2-GFP strain, flow cytometry GFP, 3 h; GFP response vs DMSO, % at 10 µM; 590 compounds, 10% hits; AID 2622;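 active means GFP signal above 150% of the solvent control wells, that is a rise of more than half; inconclusive means fewer than 70 yeast cells counted in the well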;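 further: median channel GFP fluorescence of all gated yeast cells per well; ratio of median GFP to plate DMSO average so 100% = DMSO level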
RPL19A-GFP pick2 – reconfirmed modulator of RPL19A-GFP TOR reporter in yeast; shares compounds with LAP4-GFP MLPCN; S. cerevisiae RPL19A-GFP strain, flow cytometry GFP, 3 h; hits give low values; 100% means same as DMSO wells; GFP response vs DMSO, % at 10 µM; 590 compounds, 3% hits; AID 2623;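 active means under 65% GFP response relative to DMSO; inconclusive means yeast strain with under 70 measured events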;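 further: median GFP channel fluorescence per well over the all cells gate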
CIT2 GFP CP2 – reconfirmed modulator of CIT2-GFP TOR reporter in yeast; shares compounds with LAP4-GFP MLPCN; S. cerevisiae CIT2-GFP strain, flow cytometry GFP, 3 h; DMSO control wells read 100%; GFP response vs DMSO, % at 10 µM; 590 compounds, 8% hits; AID 2624;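 active means GFP response vs DMSO above about 150%, limit read from the data; inconclusive means fewer than 70 events counted for a yeast strain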;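 further: median green fluorescence per well over all gated yeast cells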
AGP1 GFP CP2 – reconfirmed modulator of AGP1-GFP TOR reporter in yeast; percent response vs DMSO, % at 10 µM; shares compounds with LAP4-GFP MLPCN; 590 tested, under 10 active; S. cerevisiae AGP1-GFP strain, flow cytometry GFP, 3 h;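 active means over 150 percent of DMSO response; inconclusive means yeast strain measured with under 70 events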;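 further: median GFP channel fluorescence over all cells without mother daughter split; sample median GFP divided by mean DMSO control so 100% equals DMSO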
Yeast autofluor – compound is autofluorescent in yeast s288c cells; shares compounds with LAP4-GFP MLPCN; S. cerevisiae s288c, 520 nm autofluorescence, flow cytometry, 3 h; hits give high values; zero means same as solvent-only cells; fluorescence change (kMESF span) at 33 µM; 610 tested, under 10 active;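 active means fluorescence span over the dose series, or activity score, above about 33, limit read from the data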
s288c autofl DR – yeast s288c autofluorescence artifact in dose response. shares compounds with LAP4-GFP MLPCN. S. cerevisiae s288c parental, compound autofluorescence, flow cytometry, 3 h. fluorescence change (span) at 33 µM. 110 tested, under 10 active;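 active means fluorescence change span, or the activity score built from it, above 25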
TORC1 bypass gr – wildtype yeast growth loss with TORC1 bypass cells unaffected | shares compounds with LAP4-GFP MLPCN | S. cerevisiae BY4741 spot growth rating, 48-72 h; hits give low values | growth rating (0-3) at 30 µM | 120 tested, under 10 active | AID 504456;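 active means growth rating at most 1 for wild type yeast while the TORC1 bypass strain still grows fully, rated 3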
* marks the source's active call; other numbers are inactive results; i = inactive; ? = inconclusive; nt = no result shown; + = active, no number; [ ] = remark or other dose.

SMILES | MEP2 TOR yeast | RPL19A TOR yeast | CIT2 TOR yeast | Myeloid diff 2 | AGP1 TOR yeast | LAP4-GFP MLPCN | Yeast autofluor | others
CCOC(=O)c1c(CSCc2ccccc2)oc2ccc(O)c(CN(C)C)c12 | 156 | 55 | 90 | i | 88 | 95 | nt | LAP4 cherry2=98;MEP2-GFP pick2=100;RPL19A-GFP pick2=100;CIT2 GFP CP2=113;AGP1 GFP CP2=98
CC1CCc2c(C(=O)NCc3ccccn3)csc2C1 (stereo unspecified) | 112 | 100 | 103 | i | 95 | 93 | nt
CCOC(=O)COc1ccc2ccccc2c1/C=C/[N+](=O)[O-] | 84 | 79 | 89 | i | 86 | 230* | 0.1 | LAP4 cherry2=293*;MEP2-GFP pick2=114;RPL19A-GFP pick2=82;CIT2 GFP CP2=118;AGP1 GFP CP2=98
COc1cc(C(=O)NCC2CCCO2)ccc1OCc1ccc(Cl)cc1Cl (stereo unspecified) | 103 | 100 | 91 | i | 100 | 109 | nt
CNc1nc(N)c([N+](=O)[O-])c(Nc2cccc(F)c2)n1 | 338*[may fluoresce green] | 73 | 274*[may fluoresce green] | i | 134 | 140 | -0.2 | LAP4 cherry2=141;MEP2-GFP pick2=+;RPL19A-GFP pick2=79;CIT2 GFP CP2=350*;AGP1 GFP CP2=159*;s288c autofl DR=0.07;TORC1 bypass gr=1*
CCSc1ccc(-c2nn(-c3ccccc3)cc2/C=C(/C#N)C(=O)NC)cc1 | 171 | 60 | 82 | i | 68 | 74 | nt | LAP4 cherry2=92;MEP2-GFP pick2=94;RPL19A-GFP pick2=102;CIT2 GFP CP2=110;AGP1 GFP CP2=95
O=C(Cn1ccnc1[N+](=O)[O-])NCCO | nt | nt | nt | i | nt | nt | nt
COc1ccccc1C(=O)N/C(=C\c1cn(C)c2ccccc12)C(=O)NCCN1CCOCC1 | nt | nt | nt | i | nt | nt | nt
N#CCCSCc1ccc(C(=O)O)o1 | 98 | 96 | 93 | i | 98 | 95 | nt
COc1cc2c(cc1OC)CN(CC(=O)Nc1ccccc1C(=O)NCc1ccccc1)CC2 | 109 | 103 | 113 | nt | 103 | 100 | nt
C#CCNC(=O)C1=C[C@H](c2csc3ccccc23)[C@@H](CCCO)[C@H](OCC)O1 | 104 | 100 | 97 | i | 100 | 93 | nt
N/C(Cc1ccc(Cl)cc1)=N\OC(=O)c1cccc2ccccc12 | 118 | 91 | 125 | nt | 74 | 196* | 1.7 | s288c autofl DR=0.89;TORC1 bypass gr=3
O=[N+]([O-])c1cc(S(=O)(=O)C(F)(F)F)ccc1Sc1nc2ccccc2s1 | 85 | 87 | 84 | ? | 74 | 159* | 0.51 | s288c autofl DR=0.16;TORC1 bypass gr=3
CC(C)C(=O)NC(c1cccs1)c1cc([N+](=O)[O-])c2cccnc2c1O (stereo unspecified) | 128 | 88 | 109 | i | 55 | 153* | -0.1
